The text below walks through data of PubChem BioAssay (NCI).

Structures are written as SMILES. The panel holds about 79,000 compounds, 15% with a hit somewhere; the sample as a whole holds those more often. A number with no mark means an inactive call. Activity calls are given as the source filed them. No stated cut-off is given here; in the data, active means growth inhibition above about 70%; inactive means the rest.

Experiment [1] is described as follows: NCI Yeast Anticancer Drug Screen. Data for the rad50 strain (AID 155).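 Further: 0% = growth of vehicle-only cultures of the same strain.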 Conditions: S. cerevisiae rad50 strain growth inhibition; at 50.0 µM; hits give high values. The method, boiled down: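 Compounds were tested on a yeast strain with an engineered DNA damage repair alteration; the reported value is growth inhibition normalised to vehicle treatment.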
Experiment [2] in a line: NCI Yeast Anticancer Drug Screen. Data for the mec2-1 strain (AID 157). Conditions: S. cerevisiae mec2-1 strain, at 50.0 µM, hits give high values. The method, boiled down: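 Mutant yeast (mec2-1) grown with compound; growth inhibition relative to vehicle control reported.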
Experiment [3] is described as follows: NCI Yeast Anticancer Drug Screen. Data for the sgs1 mgt1 strain (AID 161).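 Further: 0% = growth of cultures given vehicle only.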 The settings on record: S. cerevisiae sgs1 mgt1 strain, at 50.0 µM, hits give high values. Summed up:
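Compounds are added to genetically altered yeast, and growth is compared with cultures given vehicle alone to give percent inhibition.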

Experiment [4] is described as follows: NCI Yeast Anticancer Drug Screen. Data for the cln2 rad14 strain (AID 165).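 Further: 0% = growth equal to vehicle treated cultures.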 Conditions: S. cerevisiae cln2 rad14 strain, at 50.0 µM, hits give high values. The method, boiled down:
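Readout is yeast growth inhibition versus vehicle-treated controls, using a strain with cln2 and rad14 alterations exposed to compound.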

A short description of experiment [5]: NCI Yeast Anticancer Drug Screen. Data for the bub3 strain (AID 167). Conditions: S. cerevisiae bub3 mutant strain, at 50.0 µM, hits give high values. Summed up:
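Growth of a checkpoint-deficient yeast mutant is measured after compound exposure. Values represent inhibition relative to vehicle.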

Experiment [6] is described as follows: NCI Yeast Anticancer Drug Screen. Data for the mlh1 rad18 strain (AID 175). The settings on record: S. cerevisiae mlh1 rad18 strain growth inhibition; at 50.0 µM; hits give high values. The method, boiled down:
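Genetically defined yeast (DNA repair-deficient) exposed to compounds; growth inhibition determined relative to vehicle.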

In the case of `NC(=O)CO`, the growth inhibition was 22.2% in experiment [1]; -15.9% in experiment [2]; 17.6% in experiment [3]; 5.35% in experiment [4]; 5.7% in experiment [5]; 19.5% in experiment [6].

As to `Cc1ccc(C#N)c2c1CCC2`, the growth inhibition in experiment [1] was 2.65%; in experiment [2], -10.7%; in experiment [3], 3.05%; in experiment [4], -50%; in experiment [5], -13%; in experiment [6], 2.6%.

Take `CC1COC(c2cc3c(cc2Cl)OCO3)O1` (stereo unspecified): the growth inhibition in experiment [1] was -12.4%; in experiment [2], -2.4%; in experiment [3] it was -20.3%; in experiment [4], -10.9%; in experiment [5] it was -26.6%; in experiment [6], -0.4%.

Consider `COC1=C(N)C(=O)c2nc(C)ccc2C1=O`, for which the growth inhibition is 45.8% in experiment [1]; 44.4% in experiment [2]; 55.5% in experiment [3]; -3.9% in experiment [4]; 56.9% in experiment [5]; 66.5% in experiment [6].

With `O=C(NCCCCCCNC(=O)c1ccccn1)c1ccccn1`, the growth inhibition in experiment [1] was 0.25%; in experiment [2], -9.9%; in experiment [3] it was 9.05%; in experiment [4], -7.15%; in experiment [5], -14.8%; in experiment [6] it was -0.8%.

Take `OCCN(Cc1ccccc1)C(c1ccccc1)c1ccccc1`: the growth inhibition in experiment [1] is 98.8% (active); in experiment [2], 98.9% (active); in experiment [3], 98.8% (active); in experiment [4] it was 98.4% (active); in experiment [5], 98.5% (active); in experiment [6] it was 98.9% (active).

As for `O=C(CC(c1ccccc1)C1CCCC1=O)c1ccccc1` (stereo unspecified), the growth inhibition in experiment [1] is 11.1%; in experiment [2], 1.65%; in experiment [3], 17.6%; in experiment [4] it was -21.3%; in experiment [5], 6.1%; in experiment [6] it was 17.1%.

Turning to `O=C1CCCCC1CN1CCCC1` (stereo unspecified), the growth inhibition is -10.4% in experiment [1]; -12% in experiment [2]; -33.6% in experiment [3]; 21.4% in experiment [4]; -42.5% in experiment [5]; -22.6% in experiment [6].

Consider `COc1ccc(CN2C(=S)SC(c3ccc(Cl)cc3)N2c2ccc(OC)cc2)cc1` (stereo unspecified), for which the growth inhibition in experiment [1] is -25.1%; in experiment [2] it was -19.6%; in experiment [3], -9.2%; in experiment [4] it was -37%; in experiment [5], -1.35%; in experiment [6], -19.8%.

Take `CCOC(=O)c1ccc(N=Nc2ccc(N(CCC#N)CCC#N)cc2C)cc1`: the growth inhibition in experiment [1] is -47.5%; in experiment [2] it was -50.6%; in experiment [3] it was -27.4%; in experiment [4], -4.4%; in experiment [5], -36.8%; in experiment [6], -24.5%.

`COc1cccc(-c2nc(-c3cnccn3)n(C3OC(CO)C(O)C3O)n2)c1` (stereo unspecified): the growth inhibition in experiment [1] was -16.4%; in experiment [2], -22.4%; in experiment [3] it was -12.8%; in experiment [4] it was 11.6%; in experiment [5] it was -45%; in experiment [6], -22.6%.

In the case of `COc1cccc2c1C(=N)c1c(O)c3c(c(O)c1C2=O)C[C@@](O)(C(=O)CO)C[C@@H]3OC1CC(N)C(O)C(C)O1` (stereo partly specified), the growth inhibition in experiment [1] is 55.4%; in experiment [2], 23.2%; in experiment [3], -8.7%; in experiment [4], 22.4%; in experiment [5], -16.9%; in experiment [6], -13.9%.

For `CN(CCO)CC(O)Cn1cnc2ncnc(N)c21` (stereo unspecified), the growth inhibition in experiment [1] is 21.2%; in experiment [2] it was 12%; in experiment [3], 28.7%; in experiment [4], 13.4%; in experiment [5], 7%; in experiment [6], 33.5%.

In the case of `CCCS(=O)(=O)CCC(=O)c1cccs1`, the growth inhibition in experiment [1] was -0.05%; in experiment [2] it was -12.1%; in experiment [3], -8.4%; in experiment [4], -19%; in experiment [5], -1.85%; in experiment [6], 5.95%.

As to `CCOC(=O)C1(Cc2ccc3c(c2)CCC3)Cc2cc3c(cc2C1=O)CCC3` (stereo unspecified), the growth inhibition was -11.1% in experiment [1]; -28.1% in experiment [2]; -17.9% in experiment [3]; 19.1% in experiment [4]; 14.2% in experiment [5]; -2.55% in experiment [6].

For `Cc1ccc2c(c1)Cc1cc(C)ccc1-2`, the growth inhibition was 25.1% in experiment [1]; 12.4% in experiment [2]; 14.4% in experiment [3]; 7.65% in experiment [4]; 31.2% in experiment [5]; 19.4% in experiment [6].

Turning to `COc1ccc(/C=[N+](\[O-])c2ccccc2)cc1` (tested in a mixture with another compound), the growth inhibition in experiment [1] was -2%; in experiment [2], 8.2%; in experiment [3], 4.1%; in experiment [4], 0.4%; in experiment [5], -10.8%; in experiment [6] it was 8.35%.

On to `Cc1ccc(C(=O)N/N=C/c2ccc3ccccc3c2)cc1`, for which the growth inhibition in experiment [1] is -1%; in experiment [2] it was -13.2%; in experiment [3] it was -5.25%; in experiment [4], -13.8%; in experiment [5], 33.4%; in experiment [6], -5.3%.

Regarding `O=Cc1cc(Cl)cc(Cl)c1`, the growth inhibition in experiment [1] is 5%; in experiment [2], -18.1%; in experiment [3], 0.85%; in experiment [4], 8.7%; in experiment [5], 8.95%; in experiment [6] it was 6.55%.

Consider `O=c1cc(-c2ccccc2)oc2c(-c3cc(Cl)cc4c(=O)cc(-c5ccccc5)oc34)cc(Cl)cc12`, for which the growth inhibition in experiment [1] is -6.65%; in experiment [2] it was 23.4%; in experiment [3], 13.7%; in experiment [4], -3.1%; in experiment [5] it was -2.2%; in experiment [6], 79.3% (active).

Consider `CC1(C)CC(=O)C=C(NCCCCCCCCNC2=CC(=O)CC(C)(C)C2)C1`, for which the growth inhibition in experiment [1] is -0.25%; in experiment [2], 19.8%; in experiment [3] it was 5.7%; in experiment [4], 6.45%; in experiment [5], 5%; in experiment [6] it was 9.8%.
